Shown are actives, neighbours in structure and some others; about 2.4% of the full set was active somewhere.
Tb PFK inh-1 = blocks T. brucei phosphofructokinase | O15648 | T. brucei PFK, ADP-Glo luminescence | Potency, µM (series often up to 57.5 µM), for inactives: top-dose activity, negative = inhibition, actives largely listed as inhibitors | 330,000 compounds, 0.17% hits;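 also: 0% = uninhibited 1x PFK enzyme wells and -100% = no-enzyme wells; nearly all actives have a fitted effect of over 60% in size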
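Activity is normalized to no-enzyme wells (full inhibition) and 1.25 nM enzyme wells (no inhibition). Reaction: 0.5 mM F6P, 0.1 mM ATP, 45 min RT, ADP-Glo luminescence; concentration-response curves fitted and classed by quality.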
PKM2 activator = PKM2 (human) enzyme activation; Potency, µM (top dose mostly 57.5 µM), for inactives: at the highest dose activation, hits mostly activators; purified PKM2, Kinase-Glo ATP luminescence, activation; response scale: 0% is enzyme alone, no compound; P14618; 260,000 compounds, 0.34% hits; also: % is scaled to controls: 0 for no effect and ±100 for the full control effect; nearly all actives have a fitted effect of over 55% in size
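ATP formation by purified human PK-M2, quantified via coupled luciferase luminescence after 1 h at room temperature with 0.1 mM ADP and 0.5 mM PEP final.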
ELG1 repair inh = blocks ELG1-dependent DNA repair in HEK293T cells; HEK293T ELG1-luciferase reporter, luminescence, 16 h; DNA damage induced by 5-fluorouridine; Potency, µM (top dose mostly 46.1 µM), inactives show at the top dose activity change, negative = inhibition, actives largely listed as inhibitors; 330,000 compounds, 2.3% hits; AID 504467; also: % is scaled to controls: 0 for no effect and ±100 for the full control effect; nearly all actives have a fitted effect of over 55% in size
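Cells (2,000 per well) received 5-fluorouridine plus test compound or DMSO and were incubated 16 hr at 37 °C, 5% CO2. Luciferase activity was read by luminescence 30 min after ONE-Glo addition; signal suppression marked inhibition of damage-induced ELG1 function.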
Rango dissoc inh = inhibitors of RanGTP-induced Rango-importin beta complex dissociation. Potency, µM (highest dose often 46.1 µM), for the others: top-dose activity change, negative = inhibition. 340,000 compounds, 0.071% hits. AID 540253. O95149+P62826. Biochemical FRET Rango-importin beta, RanGTP-induced dissociation; calls by dose curve; also: % of control where 0% means no effect; nearly all actives have a fitted effect of over 45% in size
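Two FRET readings bracket the reaction: one 5 min after compound meets Rango–importin beta, another 45 min after RanGTP-RCC1 (0.6 uM Ran, 0.2 uM RCC1, 2 mM GTP) is added. Only the second defines inhibition.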
Rango complex inh = Rango-importin beta binding inhibition. Q14974. Rango CFP/YFP FRET sensor + importin beta, 45 min. Potency, µM (highest dose often 92.2 µM), for the others: at the top dose inhibition of complex formation. 340,000 compounds, 0.031% hits. AID 540263; calls by dose curve;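 also: 0% = DMSO wells and 100% = buffer wells lacking importin beta; nearly all actives have a fitted effect of over 15% in size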
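FRET biosensor Rango (snurportin 1 IBB between N-terminal EYFP and C-terminal Cerulean), 50 nM in PBS/1 mM DTT/0.02% Tween-20/0.1% BSA, preincubated 5 min RT with compound; 0.125 microM importin beta added, 45 min RT, CFP/YFP FRET ratio read.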
PGK inhibitor = T. brucei PGK inhibition | PGK/GAPDH coupled, Kinase-Glo luminescence, 60 min | Potency, µM (top dose mostly 57.5 µM), for the others: at the top dose activity change, negative = inhibition, actives largely listed as inhibitors | 380,000 compounds, 0.043% hits | AID 602233; also: % is scaled to controls: 0 for no effect and ±100 for the full control effect; nearly all actives have a fitted effect of over 60% in size
Target sequence (P07378 whole entry, looked up): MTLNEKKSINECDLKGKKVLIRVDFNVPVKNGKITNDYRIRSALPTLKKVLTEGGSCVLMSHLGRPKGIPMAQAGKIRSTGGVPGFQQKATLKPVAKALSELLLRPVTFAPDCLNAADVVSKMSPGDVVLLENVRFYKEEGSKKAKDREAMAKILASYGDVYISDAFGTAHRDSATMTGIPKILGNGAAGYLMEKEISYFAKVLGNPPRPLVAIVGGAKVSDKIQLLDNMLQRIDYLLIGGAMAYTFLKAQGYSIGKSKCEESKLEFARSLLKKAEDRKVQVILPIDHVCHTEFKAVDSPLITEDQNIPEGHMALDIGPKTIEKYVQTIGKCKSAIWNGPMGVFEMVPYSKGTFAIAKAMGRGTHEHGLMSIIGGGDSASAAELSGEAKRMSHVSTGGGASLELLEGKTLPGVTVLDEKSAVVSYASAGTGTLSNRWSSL
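Recombinant glycosomal PGK reaction used 1,3-bisphosphoglycerate generated in-well by GAPDH (100nM final) in 100mM TEA pH 7.6, 5mM MgCl2, 0.01% Tween-20. After 60 minutes at room temperature, ATP was read by Kinase-Glo Plus luminescence end-point.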
TbPFK ATP = inhibits T. brucei PFK measured by ATP depletion. 1,100 compounds, 47% hits. shares compounds with Tb PFK inh-1. Tb PFK enzyme, ATP depletion, Kinase-Glo Plus luminescence. Potency, µM (doses to about 57.5 µM), for inactives: at the highest dose inhibition; calls by dose curve; also: nearly all actives have a fitted effect of over 60% in size
Tb PFK inh-2 = validation of T. brucei phosphofructokinase inhibitors. shares compounds with Tb PFK inh-1. 1,100 compounds, 41% hits. Potency, µM (titrated, usually from 57.5 µM), for the others: top-dose activity change, negative = inhibition, most hits filed as inhibitors. purified T. brucei PFK, ADP-Glo luminescence, 45 min;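 also: plate controls were full PFK enzyme control for no effect and no enzyme control for full effect; nearly all actives have a fitted effect of over 60% in size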
* marks the source's active call; other numbers are inactive results; i = inactive; ? = inconclusive; . = not tested or not shown; [ ] = another dose, or the depositor's remark. Unless noted, calls follow the shape of the dose curve; as a rule, active = well fitted curve in the direction sought with a large enough effect; inconclusive = small, poorly fitted or top-dose-only effect, or another doubt; inactive = no such curve, though single readings can be large; an effect the other way counts as inactive or inconclusive. Potency is read from the fitted curve at half-maximal effect.

SMILES	Tb PFK inh-1	PKM2 activator	ELG1 repair inh	Rango dissoc inh	Rango complex inh	PGK inhibitor	TbPFK ATP	Tb PFK inh-2
CCOCC(=O)NC1CCSC1=O (stereo not drawn)	0%	5%	1%	-3%	0%	i	.	.
Cc1cccnc1NC(=S)Nc1ccc(Cl)c(Cl)c1	13µM*	3%	?	30%	-2%	i	?	?
Cc1cc(NC(=O)Cn2nc([N+](=O)[O-])c(Br)c2C)no1	27µM*	3%	11%	0%	-2%	-8%	21µM*	?
COc1cc(OC)cc(C(=O)OCC(=O)NCc2ccco2)c1	15µM*	.	0%	2%	2%	-15%	?	?
O=C(N=Nc1c(O)[nH]c(=O)[nH]c1=O)C1COc2ccccc2O1 (stereo not drawn)	-4%	2%	1%	0%	-1%	-5%	.	.
c1cc(Cc2cnc[nH]2)ccn1	.	-5%	.	.	.	.	.	.
Cc1n[nH]c(C)c1Sc1ccccc1[N+](=O)[O-]	?	-2%	17%	29%	4%	-3%	?	?
O=c1cc(-c2ccc(O)c(O)c2)oc2cc(O)cc(O)c12	?	-15%	?	?	?	?	-27%	?
Cn1nnc(CC[N+](C)(C)C)n1	1%	2%	-2%	-6%	1%	-7%	.	.
Cc1cccc(-n2c(-c3ccco3)nc3ccccc3c2=O)n1	8%	4%	15%	-2%	2%	-3%	.	.
Cc1ccnc(NS(=O)(=O)c2ccc(NC(=O)Cc3ccc(Br)cc3)cc2)n1	?	.	10%	6%	-5%	1%	21µM*	?
COc1cc(C)c(NC(=O)C(=S)NCCc2ccccc2)cc1C	?	-7%	1%	-1%	0%	-9%	24µM*	?
O=c1c2c([N+](=O)[O-])cc([N+](=O)[O-])cc2sn1Cc1ccccc1	2.7µM*	.	13%	3%	-2%	-5%	?	21µM*
Cc1ccc(C(=O)NCC(=O)OCC(=O)Nc2ccc3[nH]c(=O)[nH]c3c2)cc1	?	.	-1%	16%	-3%	-9%	?	?
CCOC(=O)c1c(/N=C/C2C(=O)NC(=S)NC2=O)sc(C)c1C	20%	-19%	3%	.	.	.	.	.
CCCCC(CC)COP(=O)(OCC(CC)CCCC)OCC(CC)CCCC (stereo not drawn)	0%	.	?	-4%	2%	-9%	.	.
O=C1Nc2cc(Cl)c(Cl)cc2N(O)N1c1ccc(Cl)c(Cl)c1	13µM*	-2%	23%	1%	2%	-7%[11.5 µM]	11%	-15%
COCCNC(=O)/C(C#N)=C/c1ccc(O)cc1	?	-11%	?	-13%	?	?	-22%	?
Cc1ccc(C(=O)CSc2nnc(CNc3ccc(F)cc3)o2)cc1	17µM*	-4%	?	4%	0%	-2%	?	24µM*
COC(=O)C(O)(c1ccc(NC(=O)c2cccs2)cc1)C(F)(F)F (stereo not drawn)	1%	5%	?	-12%	0%	i	.	.
COc1ccc(-c2noc(=O)n2Cc2cc(C)ccc2C)cc1	0%	2%	?	0%	-2%	-5%	.	.
COc1ccc(OCC(=O)N2CCN(Cc3c[nH]c4ccccc34)CC2)cc1	-4%	-1%	?	12%	-4%	-5%	.	.
FC(F)(F)c1cccc(NC2=NCCCS2)c1	-1%	-4%	-14%	11%	0%	-1%	.	.
C=CCOc1c(Cl)cc(CNc2ccc3[nH]c(=O)[nH]c3c2)cc1OC	-6%	14%	?	-10%	2%	i	.	.
Cc1ccc(-c2nnn3c2nc(NCCc2ccc(S(N)(=O)=O)cc2)c2ccccc23)cc1	?	-18%	?	?	?	-6%	?	?
SMILES	Tb PFK inh-1	PKM2 activator	ELG1 repair inh	Rango dissoc inh	Rango complex inh	PGK inhibitor	TbPFK ATP	Tb PFK inh-2
CCc1ccc(OCC(=O)N2CCN(CCc3ccncc3)CC2)cc1	.	.	.	.	.	i	.	.
CC(=O)N1CCN(c2ccc(NC(=O)c3ccc(Cl)c([N+](=O)[O-])c3)cc2)CC1	?	.	-13%	-7%	0%	-1%	?	30µM*
CN(C)c1ccc(P(=O)(OC2CCCCC2)C(Nc2ccccc2)c2cccnc2)cc1 (stereo not drawn)	-22%	0%	?	0%	-3%	-1%	.	.
O=C(NCCc1ccccc1)c1ccc2nc(-c3ccco3)c(-c3ccco3)nc2c1	?	6%	?	?	?	-8%	?	?
Oc1ccc(N=Nc2ccccc2-c2nn[nH]n2)c(O)c1	?	.	1%	1%	-2%	.	-29%	?
Nc1ccc(-c2ccc(N)cc2)cc1	.	.	.	-9%	-1%	i	.	.
N#Cc1cc2c(nc1SCC(=O)Nc1cccc(C(F)(F)F)c1)C1CCN2CC1	.	.	.	.	.	5%	.	.
O=S1(=O)N(CCN2CC=C(c3c[nH]c4cc(F)ccc34)CC2)c2cccc3c2N1CCC3	-6%	.	?	-25%	?	-10%	.	.
COC(=O)c1ccc(C(=O)OC)c(NC(=O)Oc2ccccc2)c1	-6%	-8%	?	?	?	-5%	.	.
CCOC(=O)C1SC2(C(F)(F)F)CC1(O)c1c(C)cc(C)nc1O2 (stereo not drawn)	-9%	-4%	0%	25%	-2%	-9%	.	.
CC1(c2ccc(Cl)cc2Cl)NC(=O)N(CC(=O)Nc2ccc3[nH]c(=O)[nH]c3c2)C1=O (stereo not drawn)	?	.	?	-4%	-2%	-8%	?	?
COc1ccc(C)cc1-n1nnnc1SCC(=O)NC(=O)NCc1ccco1	11µM*	?	?	18%	-2%	-20%	10%	-11%
O=C(Cc1ccc(Cl)c(Cl)c1)Nc1ccc(S(=O)(=O)Nc2ncccn2)cc1	2.4µM*	2%	-9%	-3%	2%	-9%	0.85µM*	1.9µM*
